Reference: PubChem BioAssay AID624330 (Southern Research Specialized Biocontainment Screening …, 2012)
Where “and” joins values, the source holds several entries; their conditions need not be identical. Equal entries are not always repeated. Hit rate of the full screen: of about 340,000 compounds, about 2,100 (0.62%) were called active.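 How the source made its calls: active means first-screen hits whose inhibition reached a set limit at any dose in the follow-up dose series; inconclusive means inhibition above the set first-screen limit but never retested; inactive means the rest.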 These entries were drawn from the full list. Potency and affinity values are given separately.

Each compound was assayed against Rac GTPase-activating protein 1 (Homo sapiens) (UniProt Q9H0H5) (assay: blockers of MgcRacGAP-driven Rac1 GTP hydrolysis – biochemical, ADP Hunter fluorescence, primary and confirmatory, confirmation (AID 624330;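 further: fluorescence reports GDP produced by GAP-driven GTP hydrolysis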)). Conditions: MgcRacGAP-stimulated Rac1 GTP hydrolysis, at 30 µM, active compounds read high, GST-tagged Rac1 F28L mutant substrate.
Chain of Rac GTPase-activating protein 1 (Homo sapiens) (Q9H0H5 whole entry, looked up): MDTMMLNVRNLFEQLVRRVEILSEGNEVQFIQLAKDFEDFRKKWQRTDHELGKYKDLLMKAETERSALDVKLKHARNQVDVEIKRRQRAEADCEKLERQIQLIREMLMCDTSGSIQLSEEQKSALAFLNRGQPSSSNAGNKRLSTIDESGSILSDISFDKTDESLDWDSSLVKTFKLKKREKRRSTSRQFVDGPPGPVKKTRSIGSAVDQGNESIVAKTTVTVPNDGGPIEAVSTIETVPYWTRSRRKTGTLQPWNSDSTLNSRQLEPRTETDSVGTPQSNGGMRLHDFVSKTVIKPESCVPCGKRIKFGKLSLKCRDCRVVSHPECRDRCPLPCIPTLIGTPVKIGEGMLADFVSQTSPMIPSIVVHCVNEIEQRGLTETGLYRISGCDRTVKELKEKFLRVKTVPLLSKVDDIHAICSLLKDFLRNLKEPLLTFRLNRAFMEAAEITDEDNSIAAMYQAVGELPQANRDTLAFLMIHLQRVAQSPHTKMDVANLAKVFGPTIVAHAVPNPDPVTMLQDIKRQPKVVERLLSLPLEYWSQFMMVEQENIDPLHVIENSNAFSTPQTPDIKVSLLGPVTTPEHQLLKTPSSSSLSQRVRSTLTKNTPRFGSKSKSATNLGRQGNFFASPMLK

inhibition, inactive:
O=C(CN1C(=O)c2ccccc2S1(=O)=O)Nc1ccc(S(=O)(=O)N2CCCC2)cc1 -4.76%, O=S(=O)(c1ccc(Cl)cc1)N1CCCCCC1 4.19%, CN1CCN(S(=O)(=O)c2ccc(Cl)cc2)CC1 4.29% and 1.92%, Cc1ccc(S(=O)(=O)NCCc2ccccc2)cc1 8.77%, Cc1ccc(S(=O)(=O)N2CCC(C(=O)N3CCCC(C(F)(F)F)C3)CC2)cc1C (centres undefined) 5.5%, CCOC(=O)C1=C(C)NC(=O)CC1c1cc2c(cc1Br)OCO2 (centres undefined) 14.8%, CCOC(=O)C1=C(C)N(C)C(=O)NC1c1cc2c(cc1[N+](=O)[O-])OCO2 (centres undefined) 11.2%, COc1ccc(CC(Cc2ccc(OC)c(OC)c2)NC=O)cc1OC 8.2%, O=C(Nc1ccccc1C(=O)Nc1ccccc1)c1ccco1 3.51%, CCOc1ccc(N2C(=O)C3C(c4ccccc4F)NN(C(=O)c4ccc(C)cc4)C3C2=O)cc1 (centres undefined) -3.94%, CC(=O)C1C(c2ccc([N+](=O)[O-])cc2)c2c(noc2C)CC1(C)O (centres undefined) -3.68%, CC(C)(C)OC(=O)n1cc(/C=N/NC(=O)c2ccco2)c2ccccc21 6.56%, O=C(O)CCCN1C(=O)/C(=C/c2ccc(-c3nc4ccccc4s3)o2)SC1=S 11.9%, O=C(O)CCCN1C(=O)/C(=C\c2ccc(-c3nc4ccccc4s3)o2)SC1=S 10.4%, COc1ccc(NC(=O)CNC(c2ccccc2)c2ccccc2)cc1Cl 5.6%, Cc1cccc(NC(=O)Cn2c(=O)oc3cc(S(=O)(=O)N4CCCC4)ccc32)n1 9.63%, CN(C)S(=O)(=O)Oc1ccc(Cl)cc1C(=O)Nc1ccc(F)cc1F 0.65%, Cc1ccc(F)cc1N=Cc1c(O)c2ccccc2oc1=O 7.61%, Cc1ccc(N=Cc2c(O)c3ccccc3oc2=O)c(C)c1 5.4%, COc1ccccc1NC(=O)C(=O)N1N=C(C(C)C)CC1(O)C(F)(F)F (centres undefined) -2.51%, O=C(NCc1cccc(C(F)(F)F)c1)C1CC(c2ccc(C(F)(F)F)cc2)=NO1 (centres undefined) 7.21%, Cc1ccc(Nc2cc(C)nc3ncnn23)c(C)c1 7.05%, Cc1ccc(C)c(N2CCN(CCCc3ccccc3)CC2)c1 -8.46%, CCN(CC)c1ccc(NC2=C(Cl)C(=O)c3ccccc3C2=O)cc1 28.6%, Cc1ccc(NC2=C(Cl)C(=O)c3ccccc3C2=O)cc1 5.85%, O=C1C(Cl)=C(NCCCO)C(=O)c2ccccc21 7.29%, CCc1ccc(S(=O)(=O)/N=C2\C=C(Nc3ccc(O)cc3)C(=O)c3ccccc32)cc1 10.1%, O=C1C(Nc2ccccc2)=C/C(=N/S(=O)(=O)c2cccs2)c2ccccc21 13.2%, Cc1ccc(NC2=C/C(=N/S(=O)(=O)c3cccs3)c3ccccc3C2=O)cc1 12.6%, O=C(O)c1ccc(NC2=C/C(=N/S(=O)(=O)c3ccccc3)c3ccccc3C2=O)cc1 11.5%, CCNC1=C(Cl)C(=O)c2ccccc2C1=O 9.6%, CC(C)CN1CCC(=O)N([C@H](COc2ccccc2)c2ccccc2)CC1 12.8%, O=C(CN1C2CCCC1CC(NC(=O)c1ccco1)C2)Nc1ccccc1 (centres undefined) 9.34%, CN(CC(=O)Nc1cccc(F)c1)CC(=O)N(C)c1c(N)n(Cc2ccccc2)c(=O)[nH]c1=O 7.85%, CC(C)c1ccc(NC(=O)COC(=O)c2c[nH]c(=O)[nH]c2=O)cc1 6.27%, Cc1ccc(C(=O)Nc2ncccc2O)cc1S(=O)(=O)N1CCCCC1 -2.55%, Cc1csc(=O)n1CC(=O)OCC(=O)NCc1ccc(Cl)cc1Cl 8.92%, O=C(Nc1ccc(Cl)cc1)C(c1ccccc1)N1CCOCC1 (centres undefined) 1.96%, COC1=C(Nc2ccc(C)cc2)C(=O)c2ccccc2C1=O 6.66%, COC1=C(Nc2ccccc2)C(=O)c2ccccc2C1=O 11.3%, Nc1nc(COc2ccc(Cl)cc2)cs1 5.42%, O=C(Nc1ccc2c(c1)OCCO2)C1CC(O)CN1C(=O)Nc1ccccc1 (centres undefined) 5.39%, Cc1cc(C(=O)NNC(=O)/C=C/c2ccccc2Cl)c(C)o1 6.81%, Cc1cc(C(=O)NNC(=O)/C=C/c2ccc(F)cc2)c(C)o1 0.14%, COc1cccc(-c2cc(C(=O)Nc3cccnc3)no2)c1 3.22%, Cc1c(Cl)cccc1NC(=S)NCc1cccs1 5.46%, COCC(=O)NC1CCN(S(=O)(=O)c2ccc(C(=O)O)cc2)CC1 3.4%, COc1cc2cnc(-c3ccccc3)c(C(=O)c3ccc(F)cc3)c2cc1OC 6.22%, Cc1ccc(N=Nc2c(N)nn3c(C)cc(C)nc23)cc1 7.06%, Cc1cc(C)n2nc(N)c(N=Nc3ccccc3)c2n1 13.3%, Cc1cc(C)n2nc(N)c(N=Nc3ccc(Cl)cc3)c2n1 8.06%, Nc1nn2c(-c3ccccc3)cc(=O)[nH]c2c1N=Nc1ccc(Br)cc1 4.26%, COc1ccc(C(=O)NNC(=O)CSc2ccccc2)cc1 0.63%, Cc1ccc(N(CC(=O)N2CCN(C3CCCCC3)CC2)S(=O)(=O)c2cccnc2)cc1 -4.65%, N#CC(C#N)=C1C(=O)N(CCN2CCCCC2)c2ccccc21 -11.4%, O=C(CSc1nc(NS(=O)(=O)c2ccccc2)cc(=O)[nH]1)Nc1ccc(Cl)cc1 -0.7%, NS(=O)(=O)c1ccc(CCNC(=O)CN2CCC(Cc3ccccc3)CC2)cc1 6.03%, NS(=O)(=O)c1ccc(NC(=S)N2CCC(Cc3ccccc3)CC2)cc1 18.2%, Cc1ccc(OCC(=O)NNC(=O)C2CC(=O)N(c3ccc4c(c3)OCCO4)C2)cc1 (centres undefined) 6.61%, O=C(CCc1nnc(CCCCc2ccccc2)o1)NCc1cc(F)ccc1F 9.91%, Cn1c(CCC(=O)OCC(=O)Nc2ccc(Oc3ccccc3)cc2)nc(=O)c2ccccc21 2.65%, CC(C)Cc1n[nH]c(=O)[nH]1 4.75%, O=C1NC(=O)C(=Cc2ccccc2)N1 -1.98%, COc1ccc(C=C2NC(=O)NC2=O)cc1O 10.9%, COc1cc(/C=C2\SC(=N)N(c3ccc(F)cc3)C2=O)ccc1O 20.9%, CCN(CC)c1ccc(/C=C2\NC(=O)NC2=O)cc1 30.9%, COc1ccc(C=C2SC(=O)NC2=O)cc1OC 6.99%, O=C1NC(=O)/C(=C/c2cccc(O)c2)N1 5.03%, CC1(C)CC(=O)C(C=NCCN2CCN(C(=O)c3ccc(F)cc3)CC2)=C(O)C1 0.28%, COc1ccccc1CN1CC(C(=O)NCc2nccn2C)CCC1=O (centres undefined) 10.1%, COC(=O)[C@@]12CCCN1[C@H](c1ccc(-c3ccccc3)cc1)[C@H]1C(=O)N(C)C(=O)[C@H]12 8.21%, COc1ccc(CCNC(=O)Cn2ccc3c(OC)cccc3c2=O)cc1OC 8.24%, CCOC(=O)C1=C(COC(=O)/C=C/c2cccc(Br)c2)NC(=O)NC1C (centres undefined) 2.35%, Cc1cccc(C)c1-n1nnnc1C1(Nc2ccccc2)CCCCC1 8.6%, CN(C(=O)c1ccc(NC(=O)Cc2cccc(NC(=O)C3CCCN(C(=O)C4CCCC4)C3)c2)cc1)C1CCCC1 (centres undefined) 8.78%, COc1cc(OC)cc(C(=O)NCC2CCCN(C(=O)c3csc(C(C)C)n3)C2)c1 (centres undefined) 8.24%, Cc1ccc(C(=O)N2CCCC(Nc3ccc(C(C)C)cc3)C2)cn1 (centres undefined) 7.62%, COc1ccc(C(=O)N2CCCC(Nc3ccc(C(C)C)cc3)C2)c(OC)n1 (centres undefined) 2.96%, COc1ccc(OCC(=O)N2CCCC(Nc3ccc(C)c(C)c3)C2)cc1 (centres undefined) 14.3%, CC(=O)c1ccc(C(=O)N2CCCC(Nc3ccccc3)C2)s1 (centres undefined) 7.53%, CC(=O)c1ccc(C(=O)N2CCCC(Nc3ccc(C(C)C)cc3)C2)s1 (centres undefined) -45.7%, COc1ccc(NC2CCCN(C(=O)c3cccnc3)C2)cc1 (centres undefined) 26.2%, CC(=O)c1ccc(OCC(=O)N2CCCC(Nc3ccc(C)c(C)c3)C2)cc1 (centres undefined) 14.3%, CC(C)(C)c1ccc(C(=O)NCCCN2CCN(CCCNC(=O)c3ccc(C(C)(C)C)cc3)CC2)cc1 0.51%, COC(=O)C1=C(O)C(C(=O)OC)C(c2ccc(C)cc2)C(C#N)(C#N)C1c1ccc(C)cc1 (centres undefined) 6.45%, COc1ccc(/C=C/C(=O)Nc2cc(C(F)(F)F)ccc2Cl)cc1 0.39%, CCOC(=O)C1=C(C)NC(C)=C(C(=O)OCC)C1c1cccc([N+](=O)[O-])c1 10.8%, O=C(c1cccc(N2CCCC2=O)c1)N1CCN(c2ccccc2)CC1 10.3%, COCCN(C(=O)Cc1coc2cc(C)c(C)cc12)c1c(N)n(Cc2ccccc2)c(=O)[nH]c1=O 0.31%, CCCC(C(=O)N(C)CC(=O)Nc1ccc(N2CCOCC2)cc1)c1ccccc1 (centres undefined) 7.2%, CCNC(=S)N(Cc1cc2c(C)ccc(C)c2[nH]c1=O)C1CCCC1 3.17%, COc1ccc(C(=O)N2CCCC(Nc3ccc(F)cc3)C2)c(OC)c1 (centres undefined) 5.24%, COc1ccc(NC2CCCN(C(=O)CSc3ccncc3)C2)cc1 (centres undefined) 31.3%, COc1ccc(NC2CCCN(C(=O)C3(C)CCCCC3)C2)cc1OC (centres undefined) -45.5%, Cc1nc(C(=O)N2CCCC(Nc3ccc(C)c(C)c3)C2)cs1 (centres undefined) 13.6%, CSc1nc(C(=O)N2CCCC(Nc3ccc(C)c(C)c3)C2)cs1 (centres undefined) 13.4%, COc1ccc(C(=O)N2CCCC(Nc3ccc(C)c(C)c3)C2)cc1 (centres undefined) 16.9%, Cc1cc(C(=O)N2CCCC(Nc3ccccc3)C2)c2ccc(F)cc2n1 (centres undefined) 12.7%, COc1ccc(NC2CCCN(C(=O)c3ccc4[nH]c(C)c(C)c4c3)C2)cc1OC (centres undefined) 12.8%
